# Test system: HepG2
# Experiment: GSK_TCMDC: Percent inhibition of human HepG2 cell line. Test compounds present at 10uM.
# Type: functional
row,SMILES,Inhibition
1,Nc1nc2c(ncn2OC[C@H]2COP(=O)([O-])CO2)c(=O)[nH]1.[Na+],1%
2,Cl.O=S(=O)(Nc1cc2c(cc1O)CCN(C1CCC1)CC2)c1ccc(-c2ccc(F)cc2)cc1,16%
3,Cc1cc(N(CCCN(C)C)Cc2cc(F)cc(F)c2)nc(Nc2ccc(Cl)cc2)n1,37%
4,Cc1ccc(Nc2nccc(Nc3ccc4c(c3)nc(Nc3cc(C(C)(C)C)on3)n4C)n2)cc1S(C)(=O)=O,30%
5,COc1ccc(NC(=O)[C@H](Cc2ccccc2)Nc2cc(C)nc(NCCc3cccnc3)n2)cc1.O=C(O)C(F)(F)F,11%
6,Cc1cc(NCc2ccccc2)nc(NCc2ccccc2)n1,21%
7,O=C(Nc1cccc(CN2CCN(C(=O)c3cccc(Cl)c3)CC2)c1)c1cccs1.O=C(O)C(F)(F)F,17%
8,CCOC(=O)c1ccc(NC(=O)Nc2ccc(Cn3ncc(N4CCCNCC4)c(Cl)c3=O)cc2)cc1.O=C(O)C(F)(F)F,2%
9,Fc1ccccc1C=NN=c1cc[nH]c2ccc(C(F)(F)F)cc12,5%
10,OC1=C2C(=Nc3ccccc3SC2c2ccccc2)c2ccccc21 (stereo not given),5%
11,COc1ccc(NC(=O)c2ccc(Br)c(C)c2)cc1N1CCN(CCCc2c[nH]c3ccccc23)CC1,21%
12,CC[C@H](C)CNC(=O)c1cncc(-c2ccc(CNCC3CNCCCO3)cc2)c1.O=C(O)C(F)(F)F (stereo not given in full),0%
13,COc1cc(OC)cc(-c2nnc(Sc3ccc(C#N)c([N+](=O)[O-])c3)n2C)c1,1%
14,Cc1cccc2nc(-c3cccc(-c4cccc(CNCc5ccccc5)c4)c3)[nH]c12.O=C(O)C(F)(F)F,3%
15,CCOC(=O)c1ccc(NC(=O)Nc2ccc(-c3cccc(-c4nc5cccc(C)c5[nH]4)c3)cc2)cc1,91%
16,O=c1cc(NCCCNC2CCCc3c2ccc2ccccc32)[nH]c2ccccc12 (stereo not given),0%
17,Cc1[nH]c(C)c(-c2cc3ccccc3o2)c(=O)c1Cl,1%
18,Cc1cccc(CN2CCCC3(CCN(Cc4ccccc4O)C3)C2)c1 (stereo not given),14%
19,COc1ccc(CNC(=O)NC2CCN(c3ccnc(Nc4ccc(OC)cc4)n3)C2)cc1 (stereo not given),27%
20,Cc1cc(N[C@@H](CC(C)C)C(=O)Nc2ccccc2)nc(Nc2ccccc2)n1.O=C(O)C(F)(F)F,0%

row,SMILES,Inhibition
1,Cc1ccc(C(=O)NCC2CCN(c3ccc(C(F)(F)F)cc3NC(=O)c3ccco3)CC2)cn1,9%
2,CCn1c(-c2ccccc2)cc2nnc3ccccc3c21,34%
3,NC1=Nc2ccc(Cl)cc2C1(O)c1ccccc1 (stereo not given),0%
4,COc1ccc(-c2ccc(NC(=O)c3cccs3)cc2)cc1CN1CCCN(C)CC1.O=C(O)C(F)(F)F,31%
5,O=C(Nc1ccc(Cn2ncc(N3CCCNCC3)c(Cl)c2=O)cc1)Nc1cccc(Oc2ccccc2)c1.O=C(O)C(F)(F)F,8%
6,CC(C)(C)c1ccc(CN2CCCCC(NC(=O)c3cc(-c4ccccc4Cl)cs3)C2)cc1.O=C(O)C(F)(F)F (stereo not given),3%
7,O=C(Nc1ccccc1O)C1CCN(c2ncnc3cc(-c4ccc(F)cc4)sc23)CC1,10%
8,CCCc1cc(Cc2cnc(N)nc2N)cc(CCC)c1OCCCCCC(=O)OCC,12%
9,Cc1cccc(-c2nn(-c3ccccc3)c3[nH]c(=O)c(CNC4CCCC4)cc23)c1,18%
10,N#Cc1ccc(-c2ccc(C(=O)NCCCCN3CCC(c4cn(CCCO)c5ccccc45)CC3)cc2)cc1,31%
11,CCC(C)NS(=O)(=O)c1ccc2nc(Nc3ccc(C)c(Cl)c3)n([C@H](C)C(C)(C)C)c2c1 (stereo not given in full),8%
12,NCc1ccc(CNCc2cccc(-c3cccc(-c4nc5ccccc5[nH]4)c3)c2)cc1.O=C(O)C(F)(F)F,7%
13,N#Cc1cnc2cc(-c3cnc(CNCCN4CCOCC4)s3)ccc2c1Nc1ccc(Oc2ccccc2)cc1,30%
14,CCN(CCCN1CCCCC1)c1cc(C)nc(Nc2cc(C)ccc2C)n1.O=C(O)C(F)(F)F,34%
15,COc1cc2nc(NCCn3cccn3)nc(NCCc3ccccc3)c2cc1OC,12%
16,CC1CCN(Cc2c(O)ccc3c(O)c(-c4nc5ccccc5s4)c(=N)oc23)CC1,2%
17,CCCNCc1ccc(-c2ccc(CN(Cc3ccc4c(c3)OCO4)C(=O)Cc3cccnc3)cc2)nc1.O=C(O)C(F)(F)F,16%
18,COc1cc(N(Cc2ccccc2C)S(=O)(=O)Cc2ccccc2[N+](=O)[O-])c(OC)cc1Cl,16%
19,CCCC(C)Nc1nc(C)cc(N[C@@H](CC(C)C)C(=O)Nc2ccc(OC)cc2)n1.O=C(O)C(F)(F)F (stereo not given in full),18%
20,CCOC(=O)NC1=NC(C)(C)N(OCc2ccc(Cl)c(Cl)c2)C(NC(=O)OCC)=N1,65%

# — ChEMBL document CHEMBL1157539, “Thousands of chemical starting points for antimalarial lead identification” (Nature, 2010)
